Screens: PubChem, National Center for Advancing Translational Sciences (NCATS)
Compounds with a hit are over-represented: about 3% of the library has one in this group of screens.
SARS PLP yeast: qHTS of Yeast-based Assay for SARS-CoV PLP | S. cerevisiae expressing SARS-CoV PLpro, growth rescue | Potency, µM (doses to about 32.9 µM), for inactives: at the top dose activity, positive = growth rescue, hits mostly activators | hit rate 0.19% among 330,000 | AID 485353, 2010; calls by dose curve; further: 0% is about no effect; nearly all actives have a fitted effect of over 55% in size
Sm TGR block: qHTS Assay for the Inhibitors of Schistosoma Mansoni Peroxiredoxins. purified TGR, DTNB reduction, TNB absorbance 405 nm. Potency, µM (top dose mostly 114 µM), inactives show top-dose activity change, negative = inhibition, usual class: inhibitors. Schistosoma mansoni thioredoxin glutathione reductase (TGR), Q962Y6. hit rate 3% among 360,000; active means well fitted inhibition curve with a large enough effect; inconclusive means small, poorly fitted or top-dose-only effect; inactive means no such curve, though single readings can be large or run the other way; further: on the % scale 0 is the no-effect control and ±100 the full control effect; nearly all actives have a fitted effect of over 60% in size
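Kinetic colorimetric format: TGR-catalysed, NADPH-driven DTNB reduction monitored via TNB absorbance. Enzyme dispensed at 20 nM; compound exposure 15 min at room temperature before reaction start.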
* = called active by the depositor; u = inconclusive; x = no result shown; [ ] = another dose, or the depositor's remark. Potency means the concentration at half of the fitted maximal effect.

SMILES	SARS PLP yeast	Sm TGR block
O=C(NCCc1ccc(Cl)cc1)C(=O)NCC(c1ccco1)S(=O)(=O)c1ccc(Cl)cc1 (centres undefined)	x	3.98µM*
CC(C)(C)CN1CCNC(=O)C1CC(=O)NCCc1ccccc1F (centres undefined)	-0.3%	50.1µM*
CCCCN(CC)CCNC(=O)c1cn(C)c(=O)c2c1c1ccccc1n2C	0.2%	-11.7%
Cc1ccc(S(=O)(=O)Cc2ccc(C(=O)N3CCN(Cc4ccccc4)CC3)o2)cc1	-7.9%	35.5µM*
CN(CCc1ccccc1)C1CCCN(S(=O)(=O)c2cccc(F)c2)C1 (centres undefined)	-6.1%	-33.9%
COc1ccc(NC(=O)N2CCc3c(sc4c3CCCC4)C2c2ccccc2OC)cc1 (centres undefined)	x	5.4%
Cn1c(=O)c2c(nc(SCCN3CCCCC3)n2C)n(C)c1=O	-0.7%	-0.1%
CCOC(=O)C(C)CC(C)C(=O)N1CCOCCOCCN(C(=O)C(C)CC(C)C(=O)OCC)CCOCC1 (centres undefined)	3.4%	-3.5%
Cc1cc2oc(C(=O)Nc3ccc(S(=O)(=O)N4CCCCCC4)cc3)cc(=O)c2cc1C	x	1.0%
CCC12CN3CC(CC)(CN(C1)C3c1c[nH]c3ccccc13)C2=O (centres undefined)	x	0.1%
CN(Cc1ccc(OC(F)F)cc1)C(=O)c1ccc(S(=O)(=O)N(C)c2ccccc2)cc1	4.6%	0.0%
CCCCn1nnnc1SCC(=O)NCc1ccco1	x	39.8µM*
O=C1/C(=C\c2ccco2)SC(=S)N1c1ccccc1	-5.8%	u
CN(C)c1oc(-c2ccc(COc3ccccc3)o2)nc1C#N	x	1.4%
COC(=O)c1ccccc1NC(=O)Cn1nc(C(F)(F)F)c2c1CCCC2	x	5.4%
Cc1c(C)n(C)c2ccc(C(=O)NCCc3ccco3)cc12	-7.7%	35.5µM*
Cc1ccc(-n2ncc3c(N4CCN(Cc5ccccc5)CC4)ncnc32)cc1C	x	-3.0%
COc1ccc(/C(O)=C2/C(=O)C(=O)N(CCN(C)C)C2c2ccc(OC)c(OC)c2)c(C)c1 (centres undefined)	3.9%	39.8µM*
COc1ccc(Cl)cc1CNCCSc1nnnn1-c1ccccc1	x	-2.3%
O=C1NC(=S)NC(=O)C1=Cc1cccc2cc3ccccc3cc12	-5.7%	u
CC(=O)OCC1(C)CN(c2ccccc2)NC1=O (centres undefined)	-2.8%	7.94µM*
Cc1c(C(=O)Nc2cccc(C(F)(F)F)c2)sc2nc3n(c(=O)c12)CCCC3	x	-35.8%
Cc1ccc(CC(=O)Nc2c(C(=O)N3CCN(c4ccccc4)CC3)oc3ccccc23)cc1	x	-2.9%
CCCc1ccc(OC(=O)c2sc3ncn(Cc4cccc(F)c4)c(=O)c3c2C)cc1	x	-1.5%
O=S1(=O)c2ccccc2N=NN1Cc1ccc(Cl)c(Cl)c1	x	3.98µM*
SMILES	SARS PLP yeast	Sm TGR block
Cc1c(O)ccc2cc(S(=O)(=O)c3ccccc3)c(=O)oc12	-1.3%	-28.5%
O=C(C1=C[C@@H]2[C@H]3C(=O)N(c4ccccc4)C(=O)[C@H]3[C@@H](C(=O)c3ccc(Cl)cc3)N2C=C1)c1ccccc1	-1.8%	14.1µM*
Cc1ccc(NC(=O)Cn2c(=O)n(CCCCC(=O)NCCc3ccc(Cl)cc3)c(=O)c3ccccc32)cc1	x	8.1%
O=C(O)CCc1ccc(-c2ccc(Cl)cc2)n1CC(=O)Nc1ccccc1	1.0%	u
CN(C)C(=O)c1ccc(NC(=O)c2ccc(-c3ccc(Cl)cc3)o2)cc1	-11.1%	31.6µM*
Cc1cc(CN2CCCC(N3CCc4ccccc4C3)C2)cc(C)c1O (centres undefined)	1.8%	44.7µM*
Cc1cccc(N(C)c2nc3ccc(C(=O)c4ccccc4)cc3n3c(C)nnc23)c1	x	-3.9%
CCOC(=O)C1CCCN(C2CC(=O)N(c3ccccc3)C2=O)C1 (centres undefined)	-4.5%	u
O=C(O)CCCCCNS(=O)(=O)c1cccc2c1C(=O)c1ccccc1C2=O	-1.5%	50.1µM*
Cc1c(C(=O)N2CCC(C)CC2)c(S(=O)(=O)Nc2ccc(OC(F)(F)F)cc2)c(C)n1C	x	-2.2%
CS(=O)(=O)N1CC(C(=O)NN)Oc2ccc(Cl)cc21 (centres undefined)	-0.3%	3.8%
C#CCOCCOCCOCCNc1nc(N2CCN(C(=O)[C@H]([C@@H](C)O)n3cc(CCCCN)nn3)CC2)nc(N2CCN(C(=O)[C@H](Cc3ccc(O)cc3)n3cc(CCO)nn3)CC2)n1	7.3%	-12.5%
CN(C)c1ccc(C(=O)Nc2sc(Nc3ccccc3)nc2C(N)=O)cc1	x	-1.3%
CC(C)C(NC(=O)OCc1ccccc1)C(=O)OCC(=O)NC1CC1 (centres undefined)	0.3%	u
CN(C(=O)CC1C(=O)NCCN1Cc1ccoc1)C1CCOCC1 (centres undefined)	0.6%	-18.0%
COc1ccc(N(CC(=O)N2CCN(c3cccc(OC)c3)CC2)S(=O)(=O)c2c(C)noc2C)cc1	x	8.9%
CCOC(=O)c1cccc(NC(=O)CCn2c(-c3ccc(F)cc3)cc(C(=O)OCC)c2C)c1	x	7.8%
CCCN(CCC)C1=N/C(=C\c2ccco2)C(=O)N1c1ccccc1	0.1%	15.8µM*
O=C(Nc1ccc(F)c(Cl)c1)C1CCCN1S(=O)(=O)c1ccc(F)cc1 (centres undefined)	x	-2.8%
CN(Cc1ccco1)C(=O)CN1C(=O)NC(c2ccccc2)(c2ccccc2)C1=O	-5.1%	35.5µM*
CN(C)N1C(=O)CC(N2CCCC2)C1=O (centres undefined)	-0.1%	22.4µM*
COc1ccccc1NC(=S)NCCc1ccc(S(N)(=O)=O)cc1	0.5%	-5.9%[57.1 µM]
COCCn1c(=O)[nH]c2cc(C(=O)N3CCN(c4ccccc4)CC3)ccc2c1=O	12.3%	6.4%
COc1ccc(S(=O)(=O)n2nc(C)c(S(=O)(=O)N3CCCCC3)c2C)cc1	x	23.3%
COc1cc(NC(=O)CN2C(=O)CN(C)C(=O)c3ccccc32)cc(OC)c1OC	x	-2.3%
SMILES	SARS PLP yeast	Sm TGR block
COc1cc(OC)c(NC(=O)Cc2c(C(=O)O)c(C)cn2C)cc1Cl	x	-1.7%
Cn1c(=O)cc(OCC(=O)NCc2ccc(F)cc2Cl)c2ccccc21	x	0.8%
CC(C)NC(=O)C1CCC(Cn2c(=O)c3sccc3n(CC(=O)Nc3ccccc3)c2=O)CC1 (centres undefined)	x	2.5%
CC(=O)Oc1ccc(N2C(=O)C3C(C2=O)C2(C)C=CC3(C)O2)cc1 (centres undefined)	-56.1%	0.631µM*
O=C(O)CCCCCNS(=O)(=O)/C=C/c1ccccc1	-0.1%	x
CC(=O)c1cccc(NC(=O)c2cc(-c3ccco3)nc3ccccc23)c1	-3.8%	25.1µM*
O=C1CC(N2CCC(C(=O)N3CCCCC3)CC2)C(=O)N1 (centres undefined)	0.0%	31.6µM*
COc1ccccc1N1CCN(C(=O)CN2C(=O)COc3ccc(S(=O)(=O)N4CCOCC4)cc32)CC1	x	-12.9%
CCOC(=O)c1cc(OC(=O)c2ccccc2OC)n(-c2ccccc2)n1	27.9%	35.5µM*
O=C(NCC(c1ccco1)S(=O)(=O)c1cccs1)c1ccccc1F (centres undefined)	x	11.2µM*
Cc1cccc(NC(=O)NCCOCCn2c(=O)oc3ccccc32)c1C	x	-2.8%
O=C(c1ccc(Cl)cc1)[C@@H]1[C@@H]2C(=O)N(c3ccc(Cl)cc3)C(=O)[C@@H]2C2c3ccccc3C=NN21 (some centres undefined)	-5.3%	0.6%
CC(=O)c1c(C)oc2c1cc(NS(=O)(=O)c1ccc(Cl)c(C)c1)c1ccccc12	x	0.8%
COc1ccc(C2C3=C(CC(C)(C)CC3=O)Nc3c2c(=O)[nH]c(=O)n3Cc2ccccc2)cc1OC (centres undefined)	-7.6%	-28.1%
CCn1c(O)c(/C=N/N=C2CCCC2)c2ccc(C3=NNC(=O)CC3)cc21	17.6%	-34.4%
COc1ccc(C(C)=O)cc1COC(=O)c1ccc(N)c([N+](=O)[O-])c1	0.0%	8.91µM*
